Out of some 3,200 compounds screened, about 300 (9.4%) showed activity. Only a selection was taken, and actives are over-represented in it overall.
Tested on: A673/TR/shEF
Test: cell viability (LOESS-normalised, relative to median of negative controls) (log2 ratio); higher = more viable cells (less compound effect), active = hit call of the paper (over 3 MAD below the median)
Settings: treatment time: 72 h
Outline: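 A673/TR/shEF Ewing sarcoma cells were plated at 1,500 per well in 384-well plates and cultured with or without doxycycline, added 24 h before compounds, to induce EWS-FLI1 shRNA knockdown. Library compounds at two or more concentrations, alongside DMSO controls, were applied for three days. Cell viability was measured by CellTiter-Glo luminescence on an Envision reader. Readings were LOESS-corrected per plate, divided by the median of negative controls and log2-transformed, and hits were wells lying at least three median absolute deviations from the median of all screened wells.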

[1] = 0.103 µM, library screen: screen3, EWS-FLI1 expression: high (no doxycycline)
[2] = 0.103 µM, library screen: screen3, EWS-FLI1 expression: low (doxycycline-induced shRNA knockdown)
[3] = 0.308 µM, library screen: screen3, EWS-FLI1 expression: high (no doxycycline)
[4] = 0.308 µM, library screen: screen3, EWS-FLI1 expression: low (doxycycline-induced shRNA knockdown)
[5] = 0.926 µM, library screen: screen3, EWS-FLI1 expression: high (no doxycycline)
[6] = 0.926 µM, library screen: screen3, EWS-FLI1 expression: low (doxycycline-induced shRNA knockdown)
[7] = 2.8 µM, library screen: screen3, EWS-FLI1 expression: high (no doxycycline)
[8] = 2.8 µM, library screen: screen3, EWS-FLI1 expression: low (doxycycline-induced shRNA knockdown)
[9] = 8.3 µM, library screen: screen3, EWS-FLI1 expression: high (no doxycycline)
[10] = 8.3 µM, library screen: screen3, EWS-FLI1 expression: low (doxycycline-induced shRNA knockdown)
[11] = 25 µM, library screen: screen3, EWS-FLI1 expression: high (no doxycycline)
[12] = 25 µM, library screen: screen3, EWS-FLI1 expression: low (doxycycline-induced shRNA knockdown)
[13] = 0.25 µM, library screen: screen2, EWS-FLI1 expression: high (no doxycycline)
[14] = 0.25 µM, library screen: screen2, EWS-FLI1 expression: low (doxycycline-induced shRNA knockdown)
[15] = 2.5 µM, library screen: screen2, EWS-FLI1 expression: high (no doxycycline)
[16] = 2.5 µM, library screen: screen2, EWS-FLI1 expression: low (doxycycline-induced shRNA knockdown)
[17] = 0.25 µM, library screen: screen1, EWS-FLI1 expression: high (no doxycycline)
[18] = 0.25 µM, library screen: screen1, EWS-FLI1 expression: low (doxycycline-induced shRNA knockdown)
[19] = 2.5 µM, library screen: screen1, EWS-FLI1 expression: high (no doxycycline)
[20] = 2.5 µM, library screen: screen1, EWS-FLI1 expression: low (doxycycline-induced shRNA knockdown)

Measured: cell viability (log2)

Nc1nc(Cl)nc2c1ncn2[C@H]1C[C@H](O)[C@@H](CO)O1
inactive: [1] 0.0389 | [2] -0.0254 | [3] 0.0133 | [4] 0.0217 | [5] 0.0147 | [6] 0.0591 | [7] -0.0664 | [8] 0.0972 | [10] -0.0455
active: [9] -0.402 | [11] -1.32 | [12] -0.402

Nc1nc(Cl)nc2c1ncn2[C@@H]1O[C@H](COP(=O)(O)OP(=O)(O)OP(=O)(O)O)[C@H](O)C1O (stereo partly specified)
inactive: [13] 0.146 | [14] 0.0571 | [15] 0.0213 | [16] 0.0355

OC[C@H]1O[C@@H](n2cnc3c(NC4CCCC4)nc(Cl)nc32)[C@H](O)[C@@H]1O
inactive: [13] 0.143 | [14] 0.038 | [15] 0.169 | [16] 0.0636

Nc1nc(Cl)nc2c1ncn2[C@@H]1O[C@H](CO)[C@@H](O)[C@H]1O
inactive: [13] 0.323 | [14] 0.0766 | [15] 0.0971 | [16] -0.0176

Nc1nc(Cl)nc2c1ncn2[C@@H]1O[C@H](CO)[C@@H](O)[C@@H]1F
active: [7] -0.287 | [9] -1.27 | [11] -3.63 | [12] -0.69
inactive: [1] 0.0438 | [2] 0.0567 | [3] 0.104 | [4] 0.0694 | [5] -0.027 | [6] 0.0481 | [8] 0.0753 | [10] -0.0627

Nc1ncnc2c1ncn2[C@H]1C[C@H](O)[C@@H](CO)O1
inactive: [17] 0.0888 | [18] 0.137 | [19] 0.0495 | [20] 0.162

CC1(NCC(O)COc2cccc3[nH]ccc23)CCC(C(C)(C)NC(=O)CBr)CC1 (stereo unspecified)
inactive: [13] 0.126 | [14] 0.0547 | [15] 0.106 | [16] 0.0182

CCOc1c(Br)cc(C=C(C#N)c2nn(-c3ccccc3)c(N)c2C#N)cc1OC
inactive: [17] 0.0856 | [18] 0.124 | [19] 0.0719 | [20] 0.193

CCOC(=O)c1c[nH]c2c(C)cccc2c1=O
inactive: [17] 0.111 | [18] 0.0771 | [19] 0.1 | [20] -0.0609

CC[C@H]1OC(=O)[C@H](C)[C@@H](O[C@H]2C[C@@](C)(OC)[C@@H](O)[C@H](C)O2)[C@H](C)[C@@H](O[C@@H]2O[C@H](C)C[C@H](N(C)C)[C@H]2O)[C@](C)(O)C[C@@H](C)[C@@H]2N[C@@H](COCCOC)OC([C@H]2C)[C@]1(C)O
inactive: [17] 0.163 | [18] 0.065 | [19] 0.143 | [20] 0.0253

COc1cc(O)c2c(=O)c(-c3ccc(O)cc3)coc2c1
inactive: [17] -0.0342 | [18] 0.0164 | [19] 0.131 | [20] 0.0327

O=C1CCCCC/C=C\CCCCCCCCO1
inactive: [17] -0.00728 | [18] 0.0186 | [19] 0.143 | [20] 0.0924

CCCCCCCCCCCCCCCCCC(=O)NCC(COP(=O)([O-])OCC[N+](C)(C)C)OC (stereo unspecified)
inactive: [13] 0.255 | [14] 0.0758 | [15] 0.173 | [16] 0.0504

Cc1cc(Nc2cc(CN3CCOCC3)c3nc(C)c(Cc4ccc(Cl)cc4F)n3n2)n[nH]1
inactive: [1] 0.0112 | [2] 0.0393 | [3] -0.00623 | [4] -0.00356 | [5] -0.0578 | [6] 0.0432 | [8] -0.0123
active: [7] -0.183 | [9] -0.442 | [10] -0.142 | [11] -1.04 | [12] -0.863

COc1c2ccoc2c(OC)c2oc(=O)ccc12
inactive: [17] 0.157 | [18] -0.0309 | [19] 0.197 | [20] 0.0899

CC1Cc2ccccc2N1C(=S)Nc1ccc2nccnc2c1 (stereo unspecified)
inactive: [17] 0.139 | [18] 0.113 | [19] 0.133 | [20] 0.0139

CC[C@H](C)C(=O)O[C@H]1CCC=C2C=C[C@H](C)[C@H](CC[C@@H]3C[C@@H](O)CC(=O)O3)[C@H]21
inactive: [17] 0.147 | [18] 0.00215 | [13] 0.167 | [14] 0.108 | [19] 0.0603 | [20] -0.0998 | [15] 0.145 | [16] 0.0674

CC[C@H](C)C(=O)O[C@H]1C[C@@H](C)C=C2C=C[C@H](C)[C@H](CC[C@@H]3C[C@@H](O)CC(=O)O3)[C@H]21
inactive: [17] 0.0174 | [18] -0.0358 | [19] 0.109 | [20] 0.0431

CCC(C)(C)C(=O)O[C@H]1C[C@@H](C)C=C2C=C[C@H](C)[C@H](CC[C@@H]3C[C@@H](O)CC(=O)O3)[C@H]21
inactive: [1] 0.14 | [2] 0.05 | [17] 0.0551 | [18] -0.0746 | [3] 0.153 | [4] 0.105 | [5] 0.0408 | [6] 0.0447 | [19] 0.0209 | [20] -0.321 | [7] 0.107 | [8] -0.0366 | [9] -0.0829 | [10] -0.13
active: [11] -1.27 | [12] -1.32

COCCn1c2c([n+](Cc3cnccn3)c1C)C(=O)c1ccccc1C2=O
active: [1] -3.94 | [2] -2.36 | [3] -3.88 | [4] -4.02 | [5] -3.96 | [6] -4.06 | [7] -4.31 | [8] -4.17 | [9] -4.31 | [10] -4.28 | [11] -4.31 | [12] -4.3

CC(=O)OCC(=O)[C@@]1(O)CC[C@H]2[C@@H]3CC[C@@H]4C[C@H](O)CC[C@]4(C)[C@H]3C(=O)C[C@@]21C
inactive: [17] 0.128 | [18] 0.0697 | [19] 0.109 | [20] -0.0114

COc1ccc(-c2cc(=O)c3ccccc3o2)cc1OC
inactive: [17] -0.0122 | [18] 0.00789 | [19] 0.068 | [20] 0.128

C=C[C@@H](C1=CC(=O)C(OC)=C(OC)C1=O)c1ccccc1
inactive: [18] 0.026 | [19] -0.00361 | [20] 0.0945
active: [17] -0.165

C=CC(C1=CC(=O)C(OC)=CC1=O)c1ccc(OC)cc1 (stereo unspecified)
inactive: [17] 0.133 | [18] 0.135 | [19] 0.157 | [20] 0.265

C=CC(C1=CC(=O)C(OC)=CC1=O)c1ccccc1 (stereo unspecified)
inactive: [17] 0.0774 | [18] 0.000535 | [19] 0.158 | [20] 0.101

COc1ccc(C2C3=C(CC(C)(C)CC3=O)OC3=C2C(=O)CC(C)(C)C3)cc1[N+](=O)[O-]
inactive: [17] 0.06 | [18] 0.0112 | [19] 0.134 | [20] -0.00188

CC1=C(O)C(=O)C(C(C)C)CC1 (stereo unspecified)
inactive: [17] 0.0674 | [18] 0.0473 | [19] 0.0636 | [20] 0.0767

COc1ccc(C2CC(=O)c3c(OC)cc(O)cc3O2)cc1 (stereo unspecified)
inactive: [17] 0.0309 | [18] -0.00204 | [19] -0.0215 | [20] 0.0561

CC1=C2[C@H]3OC(=O)[C@@H](C)[C@@H]3[C@@H](O)C[C@@]2(C)C=CC1=O
inactive: [17] 0.026 | [18] 0.0292 | [19] 0.113 | [20] 0.0749

CC(C)[C@@H](C)C=C[C@@H](C)[C@H]1CC[C@H]2C3=CCC4CC(=O)CC[C@]4(C)[C@H]3CC[C@]12C (stereo partly specified)
inactive: [17] 0.0656 | [18] 0.0592 | [19] 0.126 | [20] 0.0808

C[C@@H]1C/C=C/C=C/C=C/C=C/[C@H](OC2O[C@H](C)[C@@H](O)[C@H](N)[C@@H]2O)C[C@@H]2O[C@](O)(C[C@@H](O)C[C@H]3O[C@@H]3/C=C/C(=O)O1)C[C@H](O)[C@H]2C(=O)O (stereo partly specified)
inactive: [1] 0.0488 | [2] 0.0464 | [3] 0.0456 | [4] 0.0497 | [5] 0.0317 | [6] 0.0938 | [7] 0.0554 | [8] 0.0621 | [9] 0.0808 | [10] 0.0825 | [11] 0.128 | [12] 0.0916

CCCCCCCCCCCCCCCC(=O)C1=C(O)[C@@H](CO)OC1=O
inactive: 0.025 µM, library screen: screen1, EWS-FLI1 expression: high (no doxycycline) 0.213 | 0.025 µM, library screen: screen1, EWS-FLI1 expression: low (doxycycline-induced shRNA knockdown) 0.0909 | [17] 0.235 | [18] 0.112 | [20] 0.0271 | 25 µM, library screen: screen1, EWS-FLI1 expression: low (doxycycline-induced shRNA knockdown) -0.135
active: [19] -0.362 | 25 µM, library screen: screen1, EWS-FLI1 expression: high (no doxycycline) -0.293

CCCCCCCCCCCCCCCC(=O)NCCO
inactive: [13] 0.109 | [14] 0.0709 | [15] 0.0624 | [16] 0.0396

N#C/C(=C\c1cccc(Cl)c1)c1nc2ccccc2[nH]1
inactive: [17] 0.153 | [18] 0.256 | [19] 0.247 | [20] 0.148

Oc1ccc(OCc2ccccc2)cc1
active: [7] -0.186 | [11] -0.212
inactive: [1] 0.123 | [2] -0.0268 | [3] 0.0306 | [4] 0.0601 | [5] 0.0336 | [6] -0.0221 | [8] 0.0872 | [9] -0.00746 | [10] 0.0842 | [12] 0.0776

CC(COc1ccccc1)NC(C)C(O)c1ccc(O)cc1 (stereo unspecified)
inactive: [17] 0.163 | [18] 0.0434 | [19] 0.178 | [20] 0.141

O=C(OCc1ccccc1)c1ccccc1
inactive: [17] 0.0522 | [18] 0.0983 | [19] 0.0811 | [20] 0.112

— the supplement of paper PMC6089552
